Compound activity from PubChem.
KLF5 inhibitor: suppresses KLF5 promoter-driven expression; DLD-1 KLF5 promoter-luciferase reporter, luminescence; inhibition, % at 5 µM; hit rate 0.23% among 290,000; AID 1700;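 active means inhibition above a per-plate limit of that plate's mean compound inhibition plus 3 SD, cut at about 60% in these data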;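 further: higher means less KLF5 promoter-driven luciferase light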
APP 5UTR inh: APP translation inhibition; SH-SY5Y APP 5'UTR-luciferase reporter, luminescence; inhibition, % at 2 µM; hit rate 0.82% among 190,000;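 active means inhibition above a set limit, derived from the sample mean plus 3 SD, cut at about 45% in these data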
aSyn UTR inh: MLPCN primary screen, SNCA 5' untranslated region; alpha-synuclein 5'UTR reporter, inhibitor activity; inhibition, % (tested at 7.5 µM); hit rate 0.82% among 300,000; in the data active means inhibition above about 60%;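 further: H4 neuroglioblastoma cells stably carrying SNCA 5'UTR luciferase fusion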
Ba/F3 V617F tox: lowers viability of Ba/F3 cells expressing EpoR and JAK2V617F; ATP luminescence; inhibition, % at 5.6 µM; hit rate 1.1% among 220,000;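 active means inhibition above the campaign mean plus 3 SD over all tested compounds, cut at about 24% in these data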;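 further: cytokine-independent growth of Ba/F3 cells driven by EpoR plus mutant JAK2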
IEC-6 cytotox: IEC-6 cytotoxicity, counter-screen for KLF5 inhibitors; luminescence viability; inhibition, % at 5 µM; hit rate 0.78% among 290,000; in the data active means inhibition above about 22%
BaF3 parental: reduces parental Ba/F3 cell viability, JAK2V617F counter-screen | hit rate 1.1% among 220,000 | CellTiter-Glo ATP luminescence | AID 1486 | inhibition, % at 5.6 µM;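 active means inhibition above a per-campaign cutoff, the mean inhibition of all tested compounds plus 3 SD, cut at about 27% in these data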
BaF3 parental 2: counter-screen for JAK2V617F inhibitors: parental Ba/F3 viability inhibitors; hit rate 31% among 580; AID 1520; shares compounds with Ba/F3 V617F tox; inhibition, % at 5.6 µM; CellTiter-Glo luminescence; cells kept alive by added IL-3;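 active means cell growth inhibition above the hit limit set in the earlier mutant JAK2 cell screen, cut at about 27% in these data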
JAK2V617F conf: Ba/F3 EpoR-JAK2V617F viability loss, confirmation; hit rate 66% among 580; inhibition, % at 5.6 µM; CellTiter-Glo luminescence; shares compounds with Ba/F3 V617F tox;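 active means mean inhibition above the hit cutoff derived in the earlier primary screen, cut at about 25% in these data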;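 further: higher means lower luminescence from reduced cell ATP and viability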
A number is an active result; - = inactive; . = no result shown. Sampled rows, rich in hits. Any-hit rate of the full collection: about 2.2%.

SMILES	KLF5 inhibitor	APP 5UTR inh	aSyn UTR inh	Ba/F3 V617F tox	IEC-6 cytotox	BaF3 parental	BaF3 parental 2	JAK2V617F conf
Cc1noc(C)c1CSCC(=O)N(C)CC(=O)Nc1ccc(Cl)c(C(F)(F)F)c1	.	.	-	.	.	.	.	.
CC(=O)Nc1ccc(NS(=O)(=O)c2ccc(-c3cnc(C4CC4)o3)cc2)cc1	-	.	-	.	-	.	.	.
COc1ccccc1N1CC(C(=O)OCC(=O)Nc2c(C)cccc2C)CC1=O (stereo not given)	-	.	-	.	-	.	.	.
CCCC[C@@H](CNC)NC[C@H](NCCCCC1CCCCC1)C(C)C	-	.	-	.	-	.	.	.
COc1ccc([N+](=O)[O-])c(S(=O)(=O)c2ccc(Cl)cc2)n1	-	.	-	43	-	-	-	70
O=C(c1ccccc1N1CCOCC1)N1CCCC(Nc2ccc(F)cc2)C1 (stereo not given)	-	.	-	.	-	.	.	.
Cc1ccc(S(=O)(=O)CCc2ccncc2)cc1	-	.	-	.	-	.	.	.
N#C/C(=C\c1ccc(O)c(O)c1)S(=O)(=O)c1ccccc1	-	-	-	24	-	-	-	-
COc1ccc(OCC(O)CNS(=O)(=O)c2cccs2)cc1 (stereo not given)	-	.	-	.	-	.	.	.
C#CC[N+](C)(C)CC#Cc1ccccc1	-	-	-	39.1	-	-	-	41.9
Cc1c(CCC(=O)NCCCn2ccnc2)c(=O)oc2c(C)c3oc4c(c3cc12)CCCC4	-	.	-	.	-	.	.	.
Cc1onc(-c2ccccc2Cl)c1C(=O)N1CCN(c2ccc(F)cc2)CC1	-	.	-	.	-	.	.	.
CCCCN(C)S(=O)(=O)c1ccc(C(=O)Nc2nnc(C3=COCCO3)o2)cc1	-	-	-	-	-	-	.	.
CCN1C(=NCCc2c[nH]c3ccccc23)N[C@@H](c2ccccc2)[C@H](C(=O)OC)[C@H]1C	-	.	-	.	-	.	.	.
CCC(C)N1C(=O)S/C(=C/c2ccc3c(c2)n(C)c(=O)n3C)C1=O (stereo not given)	-	-	-	67	-	-	-	-
Cc1cc(C(=O)Nc2cnc3ccccc3c2)ccc1[N+](=O)[O-]	-	-	-	28	-	-	-	-
O=C(Nc1ccccn1)C1CCN(S(=O)(=O)c2ccc(Cl)cc2)CC1	.	.	-	.	.	.	.	.
O=C(CSc1ccc2ccccc2c1Br)Nc1cccc(S(=O)(=O)NC2=NCCCCC2)c1	-	-	64	33	-	-	-	75
CCN1CCN(C(c2ccc(C(F)(F)F)cc2)c2ccc3cccnc3c2O)CC1 (stereo not given)	-	.	-	.	-	.	.	.
Cn1c(=N)n(CC(O)c2cccc3ccccc23)c2ccccc21 (stereo not given)	-	-	-	41	-	-	-	28
Cc1nn(Cc2ccc(Cl)cc2Cl)c(C)c1NC(=O)CCl	-	-	-	30	-	-	-	64
Oc1ccc(/C=N/Nc2nc(N3CCCC3)nc(N3CCCC3)n2)cc1O	-	-	-	46	-	-	71	98
COC(CNc1ccc([N+](=O)[O-])c(NCC(OC)OC)c1C#N)OC	-	.	-	-	-	-	.	.
COc1cc(/C=N/N=C(N)N)ccc1OCc1ccc(Cl)cc1	-	-	-	35	22	-	35	45
Brc1ccc(-c2csc(-c3c[nH]c4ccccc34)n2)cc1	-	-	-	-	-	-	.	.
SMILES	KLF5 inhibitor	APP 5UTR inh	aSyn UTR inh	Ba/F3 V617F tox	IEC-6 cytotox	BaF3 parental	BaF3 parental 2	JAK2V617F conf
O=C(c1csc2ccccc12)N1CCCCCC1	-	-	-	28	-	-	-	36
Oc1ccccc1-c1csc(-c2ccccc2)n1	-	-	-	-	-	-	.	.
CCOc1ccc(NCCC#N)cc1	-	-	-	44	-	-	-	-
CCCc1nnc(NC(=O)c2nc(S(=O)(=O)Cc3ccc(C)cc3)ncc2Cl)s1	-	.	-	.	-	.	.	.
CC(C)Cn1c(C(C)C)nc([N+](=O)[O-])c1S(=O)(=O)c1ccc(F)cc1	-	-	-	-	-	-	.	.
CCOc1ccc(N2CC(O)(c3cccs3)[N+]3=C2CCCC3)cc1 (stereo not given)	-	-	-	23	-	-	31	46
Cc1ccccc1COC(=O)c1cc([N+](=O)[O-])ccc1N1CCOCC1	-	.	-	.	-	.	.	.
COc1ccc(OC)c(S(=O)(=O)N2CCN(CC(O)COc3ccc(C#N)cc3)CC2)c1 (stereo not given)	-	.	-	.	-	.	.	.
COc1ccc(-c2cc(N)n(S(=O)(=O)c3c(F)c(F)c(F)c(F)c3F)n2)cc1OC	-	-	-	44.8	-	-	93.2	93.2
Cc1ccc(NC(=O)c2cccs2)cc1	-	-	-	-	-	-	.	.
COc1cc(NC(=O)c2n[nH]c(=O)c3ccccc23)cc(OC)c1	-	.	-	-	-	-	.	.
Cc1ccccc1-c1nn(-c2ccc(F)cc2F)cc1CNCCCN(C)C	-	-	-	26	-	-	-	-
Cc1ccc(C)c(N2CCN(CCCNC(=O)Cn3cccc3C(=O)c3ccccc3C)CC2)c1	-	-	-	41	-	-	-	29
Cc1nc(C)c(C(=O)Nc2cccc(F)c2)s1	-	.	-	.	-	.	.	.
C=CCOC(=O)C1=C(C)NC(SCC)=C(C#N)C1c1ccc(Cl)cc1 (stereo not given)	-	-	67	41	-	-	-	29
C=CCOc1nc2c(c(=O)n(C)c(=O)n2C)n1Cc1ccc(Cl)cc1	-	-	-	24	-	-	62	53
Cc1cccc(CSC2=NCCN2S(=O)(=O)c2ccc(F)cc2)c1	-	.	-	.	-	.	.	.
CCn1cc(CN2CCN(Cc3ccc(C)o3)C(CCO)C2)c2ccccc21 (stereo not given)	-	-	-	44	-	-	-	-
COc1ccc(-c2csc(NC3OC(=O)c4c3ccc(OC)c4OC)n2)cc1OC (stereo not given)	-	.	-	27	-	-	-	31
CCOc1ccc(N2C(=O)C(CC(=O)Nc3ccc(F)cc3)N(Cc3ccccn3)C2=S)cc1 (stereo not given)	-	-	-	-	-	-	.	.
CC1(C(=O)N/N=C/c2ccc3c(c2)OCO3)CC1(Br)Br (stereo not given)	-	.	-	.	-	.	.	.
CC(=O)c1nn(-c2cccc(Br)c2)cc1C(=O)c1ccccc1	-	-	-	56	-	-	-	-
CN(Cc1ccccc1)C(=O)COC(=O)c1ccc(Cl)c(N)c1	-	-	-	94	-	-	-	-
CC1CCCN(CCCNC(=O)c2cc3c(Cl)nc4ccccc4c3s2)C1 (stereo not given)	-	-	-	63	-	-	-	85
NC(=O)c1c(-c2ccc(Cl)cc2Cl)csc1NC(=O)Cc1ccccc1	-	-	-	38	-	-	40	65
Cc1ccc2c(CC(=O)NCc3ccco3)coc2c1C	-	-	-	35	-	-	-	-
CCC(C)[C@@H](N)C(=O)N/N=C/c1cccc2nccnc12 (stereo not given in full)	-	.	-	-	-	-	.	.
Oc1ccc(-c2csc(Nc3ncccn3)n2)cc1O	-	-	-	37	-	-	28	91
CCCN(CCC)CCNC(=O)C1(O)c2ccccc2NC(=O)N1c1cccc(OC)c1 (stereo not given)	-	.	-	.	-	.	.	.
Cc1[nH]c2ccc(F)cc2c1CCN(Cc1ccncc1)C(=S)Nc1cccc(F)c1	-	-	-	27	-	-	29	47
